{
  "source": "PubChem BioAssay (NCI)",
  "note": "This is part of a sample that, as a whole, favours compounds with a hit. Of some 83,000 tested, about 20% had one in any assay.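 Treatment: one concentration, 48 hours, 96-well format. Scoring: percent growth, with anything below 10 considered active.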 Calls of active or inactive are those of the source.",
  "data": [
    {"system": "NCI-H226 lung", "assay": "NCI-60 one-dose screen, 48 h (100 = growth as untreated, 0 = no growth, -100 = all killed)", "conditions": "10 µM unless noted", "values": [
      {"smiles": "O=[N+]([O-])c1cc(/C=N/Nc2nc(N/N=C/c3ccc(Cl)c([N+](=O)[O-])c3)nc(N3CCCCC3)n2)ccc1Cl", "growth": "61.4% (inactive)"},
      {"smiles": "C#Cc1nc(C(C)=O)cs1", "growth": "99.7% (inactive)"},
      {"smiles": "O=C1[C@H]2Cc3c([nH]c4ccccc34)[C@@H](c3c(Cl)cccc3Cl)N2C(=O)CN1C1CCN(CC2CCCCC2)CC1", "growth": "86.1% (inactive)"},
      {"smiles": "O=C1Nc2ccccc2/C1=C/c1ccc(COCC2CO2)n1-c1ccc(O)cc1", "note": "(stereo not drawn)", "growth": "109% (inactive)"},
      {"smiles": "CCOc1ccc(NC2=C(Cl)C(=O)c3nc(C)ccc3C2=O)cc1", "growth": "-52.6% (active)"},
      {"smiles": "O=S(=O)(NCCCNc1nccc(-c2[nH]c(-c3ccccc3)nc2-c2ccc(Cl)c(O)c2)n1)c1cccc(F)c1", "growth": "62.8% (inactive)"},
      {"smiles": "CN1CCN(Cc2ccc(NC(=O)c3cncc(C#Cc4cnc5ccc(OCC6(C)COC6)nn45)c3)cc2C(F)(F)F)CC1", "growth": "-62.4% (active)"},
      {"smiles": "COc1cc2c(cc1OC)C(Sc1ccc(F)cc1)c1c(nc(N)c(C#N)c1N)O2", "note": "(stereo not drawn)", "growth": "-29.4% (active)"},
      {"smiles": "Cc1nc(-c2ccccc2O)ccc1C(=O)N=Nc1c(O)[nH]c2ccc(Br)cc12", "growth": "81.4% (inactive)"},
      {"smiles": "COc1cc(-c2nnc(SCc3ccc(O)c4ncccc34)n2-c2ccccc2)cc(OC)c1OC", "growth": "8.85% (active)"},
      {"smiles": "NS(=O)(=O)c1ccc(-n2cc(CN3CCCCC3)nn2)cc1", "growth": "98.6% (inactive)"},
      {"smiles": "COc1cc(/C=C2\\C(=O)Nc3ccccc32)ccc1OCc1ccc(Cl)cc1", "growth": "96.6% (inactive)"},
      {"smiles": "Cc1ccc(-c2nnc(SCc3ccc(O)c4ncccc34)o2)cc1", "growth": "45.2% (inactive)"},
      {"smiles": "COc1ccccc1NCc1cccn1Cc1ccc(F)cc1", "growth": "90.4% (inactive)"},
      {"smiles": "CCN1CCN(Cc2ccc(C(=O)Nc3ccc(C)c(Oc4ccc(-c5[nH]nc6ncnc(N)c56)cc4)c3)cc2C(F)(F)F)CC1", "growth": "85.8% (inactive)"},
      {"smiles": "CCOC(=O)c1c(NC(=O)c2ccccc2C(F)(F)F)sc2c1CCC(=O)C2", "growth": "60.8% (inactive)"},
      {"smiles": "CN1CCN(c2ccc(/C=N/n3cnc4oc(-c5ccccc5)cc4c3=N)cc2)CC1", "growth": "87.5% (inactive)"},
      {"smiles": "Cn1ccnc1C(=O)/C=C/c1ccc(CNC(=O)c2ccc(S(F)(F)(F)(F)F)cc2)cc1", "growth": "27% (inactive)"},
      {"smiles": "COc1ccc(NC2=C(Cl)C(=O)c3nc(C)ccc3C2=O)cc1OC", "growth": "97.1% (inactive)"},
      {"smiles": "CCc1nn2c(C)cc(C)nc2c1Cc1ccc(/C=C/CN2CCN(CCOCCOCCN3CCN(C/C=C/c4ccc(Cc5c(CC)nn6c(C)cc(C)nc56)cc4)CC3)CC2)cc1", "growth": "67.9% (inactive)"},
      {"smiles": "COc1c(N2CC3CCCNC3C2)c(F)cc2c(=O)c(C(=O)N/N=C/c3c[nH]c4ccccc34)cn(C3CC3)c12", "note": "(stereo not drawn)", "growth": "107% (inactive)"},
      {"smiles": "CC(=O)c1nnn(-c2c(C(=O)n3nc(C)cc3C)sc(=S)n2-c2ccccc2)c1C", "growth": "95.7% (inactive)"},
      {"smiles": "CCCCc1nc(/C=N/Nc2nc(Nc3ccccc3)nc(Nc3ccc(S(N)(=O)=O)cc3)n2)c(Cl)[nH]1", "growth": "99% (inactive)"},
      {"smiles": "O=C(CNc1nc(-c2cccc([N+](=O)[O-])c2)cs1)Nc1cccc(Cl)c1", "growth": "99.4% (inactive)"},
      {"smiles": "O=C(CSc1nnc(-c2ccc(Cl)cc2)n1-c1ccccc1)Nc1ccc(Br)cc1", "growth": "-27.7% (active)"},
      {"smiles": "Cn1ccnc1C(=O)/C=C/c1ccc(NC(=O)c2c(F)c(F)c(F)c(F)c2F)cc1", "growth": "103% (inactive)"},
      {"smiles": "CNC(=O)c1cc(N2CCc3cc(NC(=O)Nc4ccc(Cl)c(C(F)(F)F)c4)ccc32)ccn1", "growth": "77.2% (inactive)"},
      {"smiles": "COc1c(N2CC3CCCNC3C2)c(F)cc2c(=O)c(C(=O)N/N=C/c3ccccc3)cn(C3CC3)c12", "note": "(stereo not drawn)", "growth": "103% (inactive)"},
      {"smiles": "C[C@H](CCC(=O)NCc1ccc(C(=O)Nc2ccccc2N)cc1)[C@H]1CC[C@H]2[C@@H]3[C@@H](O)C[C@@H]4C[C@H](O)CC[C@]4(C)[C@H]3CC[C@]12C", "growth": "57.1% (inactive)"},
      {"smiles": "COc1c(N2CC3CCCNC3C2)c(F)cc2c(=O)c(C(=O)N/N=C/c3ccc4c(c3)OCO4)cn(C3CC3)c12", "note": "(stereo not drawn)", "growth": "86.5% (inactive)"},
      {"smiles": "O=S(=O)(NCCCNc1nccc(-n2cnc3ccccc32)n1)c1ccc(C(F)(F)F)cc1", "growth": "77.8% (inactive)"},
      {"smiles": "C=CCn1c(SCC(=O)Nc2ccc(C(=O)/C=C/c3cc(OC)c(OC)c(OC)c3)cc2)nnc1-c1c[nH]c2ccccc12", "growth": "-4.91% (active)"},
      {"smiles": "Brc1ccccc1/C=N/Nc1nc(N/N=C/c2ccccc2Br)nc(N2CCOCC2)n1", "growth": "95.1% (inactive)"},
      {"smiles": "COc1ccc(-c2cc(-c3ccc(Cl)cc3)c(C#N)c(=O)n2Cc2ccc(C(=O)O)cc2)cc1", "growth": "100% (inactive)"},
      {"smiles": "CS(=O)(=O)Nc1cc(-c2ccc3ncc(C#N)c(NCc4cccc(F)c4)c3c2)cnc1Cl", "growth": "9.2% (active)"},
      {"smiles": "COc1ccc(NC(=O)Nc2ccc3c(ccn3C(=O)c3cccc(F)c3)c2)cc1", "growth": "69.2% (inactive)"},
      {"smiles": "O=C(CNc1nc(-c2cccc([N+](=O)[O-])c2)cs1)Nc1cccc([N+](=O)[O-])c1", "growth": "-35.9% (active)"},
      {"smiles": "O=C(/C=C/c1ccc(F)cc1)c1ccc(O)cc1", "growth": "105% (inactive)"}
    ]}
  ]
}
